# An excerpt weighted towards active compounds, which were near 18% of everything screened.
# DT40 TDP1 no CPT = qHTS for Inhibitors of human tyrosyl-DNA phosphodiesterase 1 (TDP1): qHTS in cells in absence of CPT. DT40 Tdp1-/- hTDP1 cells, no CPT, ATP luminescence, 48 h. 15% of 420,000 active. AID 686978, 2013. Potency, µM (series often up to 46.2 µM), inactives show at the highest dose activity change, negative = growth inhibition, actives largely listed as inhibitors; further: potency means the concentration at half of the fitted maximal effect; nearly all actives have a fitted effect of over 55% in size
#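 Growth of hTDP1-complemented DT40 Tdp1-knockout cells is measured by ATP luminescence after at least 48 hr compound exposure at 37 °C, with DMSO substituting for the 20 nM CPT used in the parallel screen.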
# TDP1 block = qHTS Assay for Inhibitors of Tyrosyl-DNA Phosphodiesterase (TDP1) | 0.28% of 350,000 active | AID 485290, 2010 | Tyrosyl-DNA phosphodiesterase 1 (Homo sapiens), Q9NUW8 | Potency, µM (series often up to 130 µM), for inactives: at the highest dose activity change, negative = inhibition, most hits filed as inhibitors | recombinant TDP1, AlphaScreen DNA substrate cleavage; further: potency means the concentration at half of the fitted maximal effect; nearly all actives have a fitted effect of over 40% in size
# Target sequence (Q9NUW8 whole entry, looked up): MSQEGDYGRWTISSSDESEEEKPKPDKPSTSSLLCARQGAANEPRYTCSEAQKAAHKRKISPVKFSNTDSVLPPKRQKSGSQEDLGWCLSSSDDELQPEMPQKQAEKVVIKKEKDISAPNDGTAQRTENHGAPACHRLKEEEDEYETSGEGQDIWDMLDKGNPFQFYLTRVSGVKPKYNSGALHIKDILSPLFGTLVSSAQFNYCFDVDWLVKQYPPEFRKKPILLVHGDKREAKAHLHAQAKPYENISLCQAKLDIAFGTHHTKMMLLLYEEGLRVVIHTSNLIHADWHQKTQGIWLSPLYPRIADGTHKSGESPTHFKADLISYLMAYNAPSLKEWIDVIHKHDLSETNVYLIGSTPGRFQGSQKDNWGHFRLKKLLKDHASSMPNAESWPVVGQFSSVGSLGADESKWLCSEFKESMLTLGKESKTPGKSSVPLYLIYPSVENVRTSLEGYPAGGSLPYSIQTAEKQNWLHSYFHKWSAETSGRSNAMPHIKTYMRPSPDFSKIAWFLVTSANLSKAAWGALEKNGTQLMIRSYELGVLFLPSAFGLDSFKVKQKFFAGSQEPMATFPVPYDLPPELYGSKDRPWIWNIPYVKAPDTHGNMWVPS
#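 Tdp1 1 nM final; 15 min RT w/ cpd; substrate 15 nM, 5 min; beads 10 ug/ml, 10 min; AlphaScreen read. Neg ctrl: no enzyme.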
# IL1B secr inh = qHTS for Inhibitors of Inflammasome Signaling: IL-1-beta AlphaLISA Primary Screen; activity change, % at 57.5 µM; 4.7% of 360,000 active; THP-1 LPS/ATP IL-1B secretion, AlphaLISA, 16 h; hits give low values; in the data active means activity change below about -50%; inconclusive means mostly about -30% to -49%
#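 Secreted IL-1B measured by AlphaLISA bead assay after 16 h compound exposure of THP-1 cells; compounds (final up to 57.5 uM) added 1 h before LPS (250 ng/mL) and ATP (1.25 mM) stimulation; lower signal means less secretion.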
# TDP1 cell CPT = qHTS for Inhibitors of human tyrosyl-DNA phosphodiesterase 1 (TDP1): qHTS in cells in presence of CPT | chicken DT40 Tdp1-/-;hTDP1 cells + 20 nM CPT, ATP luminescence, 48 h | Potency, µM (titrated, usually from 46.2 µM), without a hit: top-dose activity change, negative = growth inhibition, actives largely listed as inhibitors | 12% of 420,000 active; further: potency means the concentration at half of the fitted maximal effect; nearly all actives have a fitted effect of over 55% in size
#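 Chicken DT40 Tdp1-/- cells complemented with human TDP1, 400 cells/well, exposed to compounds plus 20 nM camptothecin for at least 48 h at 37 C; viability read as ATP content by CellTiter-Glo luminescence.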
# Six1-Eya2 blk = qHTS Assay for Inhibitors of the Six1/Eya2 Interaction; Homeobox protein SIX1 (Homo sapiens) + Protein phosphatase EYA2 (Homo sapiens), …; AlphaScreen GST-Six1/His-Eya2 binding, biochemical; hits give low values; activity change, % (concentration not given with the values); 0.56% of 360,000 active; AID 651725, 2012; in the data active means activity change below about -65%; inconclusive means mostly about -30% to -63%
#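 Homogeneous AlphaScreen proximity assay pairing GST-Six1 with His-tagged Eya2 (added as 5X mix: 250 nM and 500 nM) in 50 mM Tris pH 8.0, 300 mM NaCl, 1 mM TCEP. Glutathione donor and nickel acceptor beads; 1 h, 37 °C, dark.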
# CtBP-E1A inh = qHTS Assay for Inhibitors of the CtBP/E1A Interaction | AlphaScreen GST-E1A/His-CtBP binding, 1536-well; hits give low values | AID 651724, 2012 | CtBP / adenovirus E1A interaction (AlphaScreen) | activity change, % (test concentration not listed) | 0.49% of 340,000 active; in the data active means activity change below about -65%; inconclusive means mostly about -30% to -63%
#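 AlphaScreen with 125 nM GST-E1A and 125 nM His-CtBP (5X stocks) in Tris pH 8.0, 300 mM NaCl, BSA, Tween 20, TCEP. Compounds preincubated 2 h at 37 deg C, then glutathione donor/nickel acceptor beads added for 1 h at 37 deg C in dark.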
# The depositor's hits bear a star; ? = inconclusive; . = no result given. Unless noted, the call rests on the fitted dose curve; in most records, active means well fitted curve in the direction sought with a large enough effect; inconclusive means small, poorly fitted or top-dose-only effect, or another doubt; inactive means no such curve, though single readings can be large; an effect the other way counts as inactive or inconclusive. On the % scale 0 is the no-effect control and ±100 the full control effect.
SMILES,DT40 TDP1 no CPT,TDP1 block,IL1B secr inh,TDP1 cell CPT,Six1-Eya2 blk,CtBP-E1A inh
CC(C)(C)C(=O)Nc1ccc2c(c1)C(=O)C(=O)c1ccccc1-2,0.71µM*,-6%,.,0.71µM*,.,.
CC(=C/c1ccc(C(C)C)cc1)/C=N/NC(=O)Cn1nc(C)cc1C,29µM*,2%,-14,?,-5,10
COc1cccc(Nc2sc(C(=O)c3ccc(F)cc3)c(N)c2C(=O)NCc2ccc(Cl)cc2)c1,21µM*,10%,.,-95%,.,.
CCN(CC)c1ccc(/C=C2\CCC(/C=C(/C#N)C(=O)Nc3ccccc3F)=C2N2CCOCC2)cc1,2.3µM*,.,-14,2.1µM*,-10,-14
COc1ccc(C)cc1NC(=O)CN1CCN(c2ccc(F)cc2)CC1,23µM*,3%,-12,21µM*,-4,-3
O=C(NCC(c1ccco1)N1CCCC1)c1ccccc1Sc1ccc(C(F)(F)F)cc1[N+](=O)[O-] (configuration not stated),?,5%,-75*,?,-15,-11
Cc1ccc(S(=O)(=O)CCC(=O)N2CCN(c3ccc([N+](=O)[O-])cc3)CC2)cc1,10µM*,5%,-13,18µM*,4,.
CCOC(=O)C1CCCN(C(=O)Cn2ncc3c4ccccc4n(Cc4ccccc4)c3c2=O)C1 (configuration not stated),18µM*,8%,.,?,.,.
Cc1ccc(S(=O)(=O)N(C)C[C@@H]2Oc3ncc(C#CCC(C)C)cc3C(=O)N([C@H](C)CO)C[C@H]2C)cc1,16µM*,.,-10,?,-3,-16
CC(C)C(=O)NC(NC(=S)Nc1ccc(S(N)(=O)=O)cc1)C(Cl)(Cl)Cl (configuration not stated),2%,1%,-13,-7%,9,0
CC(Oc1ccc(Cl)cc1)C(=O)Nc1ccccc1N1CCOCC1 (configuration not stated),21µM*,-5%,6,?,1,-1
CCOCC(=O)O,.,2%,.,.,.,.
C(=Nc1cccc2c(N=Cc3ccco3)cccc12)c1ccco1,-1%,12%,9,-6%,3,.
CCOC(=O)c1c(NC(=S)Nc2ccccc2)sc(C)c1C,?,5%,0,?,-3,25
Cc1nn(CCCC(=O)NCCc2ccccc2)c(=O)c2nn(-c3ccccc3)c(C)c12,11%,1%,?,-2%,-1,-9
COc1cc(NC(=O)COC(=O)CNC(=O)c2ccc(Cl)cc2)c(C)cc1[N+](=O)[O-],-9%,4%,5,-1%,-4,-3
Cc1ccsc1C(=O)Nc1nnc(-c2ccco2)o1,-109%,5%,9,?,-22,?
CC12CCC(C3NC(=S)NN=C31)C2(C)C (configuration not stated),-1%,.,7,0%,8,4
CC(=O)N1CCN(C(C(=O)Nc2c(C)cccc2C)c2ccccc2OC(F)(F)F)CC1 (configuration not stated),-6%,.,19,0%,1,12
Cc1ccc(C)c(OC(=O)CSc2nnc(CNC(=O)c3ccccc3)o2)c1,-16%,6%,.,-2%,.,.
Cc1cccc(C)c1NC(=S)N(CCN1CCCCCC1)Cc1ccco1,18µM*,0%,-21,?,-9,-2
CN(C)c1ccc(NC(=O)CSc2nc(C3CC3)nc3ccccc23)cc1,18µM*,.,-16,?,0,2
O=C(Nc1nnc(COc2ccc(Cl)cc2)s1)c1cccs1,12µM*,6%,1,15µM*,6,2
CCCC(=O)NCCCc1nc2ccccc2n1C(C)C,15µM*,3%,17,?,-2,2
Cc1ccc2nc(CSc3nnc(Nc4ccccc4F)s3)cc(=O)n2c1,16µM*,?,0,?,-8,2
SMILES,DT40 TDP1 no CPT,TDP1 block,IL1B secr inh,TDP1 cell CPT,Six1-Eya2 blk,CtBP-E1A inh
O=C(C1CCC(CNc2c(N3CCCC3)c(=O)c2=O)CC1)N1CCc2ccccc21 (configuration not stated),?,.,-2,?,-10,.
COc1cccc(C(=O)N(Cc2nc(-c3ccc(C)cc3)no2)C(C)C)c1,?,3%,-1,18µM*,4,8
CC(C)Cc1ccc(CN2CCCC(NC(=O)c3ccoc3)C2)cc1 (configuration not stated),13µM*,6%,-8,12µM*,-13,-1
CC(=O)Oc1oc(-c2ccccc2)nc1C=Nc1ccccc1,?,-2%,-8,-27%,3,-2
CC(=O)Nc1cccc(NC(=O)C(=O)c2cn(CC(=O)N3CCCCC3)c3ccccc23)c1,?,5%,-3,23µM*,12,3
O=C(N1CCOCC1)N1CCC(c2nc(-c3ccc(S(=O)(=O)N4CCOCC4)cc3)no2)CC1,?,1%,9,?,0,4
CCOC(=O)/C=C/C(=O)OCC(=O)Nc1ccc(C)cc1,?,-4%,-18,-24%,2,-20
O=C(CNc1n[nH]c(=O)[nH]c1=O)N/N=C/C1CC=CCC1 (configuration not stated),?,1%,-8,-3%,13,-7
O=c1c2ccccc2c(C=NCCO)c(O)n1-c1ccccc1,-19%,-3%,19,-8%,1,2
CC1=NN(C(=O)c2csc(C)c2)C(O)(C(F)(F)F)C1 (configuration not stated),0.13µM*,1%,13,0.13µM*,4,-7
CCN(CC)c1ccc(/C=N/Nc2nc(C)cc(C)n2)cc1,18µM*,.,23,23µM*,-18,-7
Cc1ccc(S(=O)(=O)N2CCC(C(=O)Nc3ccc(S(=O)(=O)N4CCCC4)cc3)CC2)cc1C,18µM*,0%,5,?,-1,-2
O=C(/C=C/c1ccc(Br)cc1)NC1CCCCCC1,?,5%,-11,-13%,0,6
CCN(CC)CCSc1c(C(C)C)cnc2c1c(=O)n(C)c(=O)n2C,-2%,-8%,.,4%,.,.
O=C1N[C@@H](Cc2ccccc2)COC(=O)[C@@H](Cc2ccc(F)cc2)CC/C=C/C[C@@H]1CC(=O)N(CCO)Cc1ccccc1,?,0%,-24,?,-13,-14
COc1ccc(OC)c(NC(=O)C(=S)NC2CCCCC2)c1,-24%,5%,23,-20%,-21,-26
O=C(O)/C=C/C(=O)N1CCN(c2ccc(F)cc2)CC1,-27%,2%,0,-11%,-11,-10

# Source: PubChem BioAssay (National Center for Advancing Translational Sciences (NCATS))
